# Laboratory results: PubChem BioAssay (EPA / NIEHS)
# Records with an inconclusive call do not appear. More than one record can exist for a structure, and the calls need not agree. Active and inactive are the calls of the source. How the source made its calls: active means hit-call score of the fitted dose curve at least 0.9, where 1 is the maximum; inconclusive means response in the unintended direction; inactive means score below 0.9.
# Tests used:
# [1] = NVS_GPCR_bNPY_NonSelective: NovaScreen (NVS) G Protein-Coupled Receptor Assay for bovine Neuropeptide Y (NPY) Receptor, Non-selective Binding (AID 2283245)
# In short: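 Bovine hippocampal membranes incubated 1 hour with radioligand and test chemical. Bound ligand measured by filter-based scintillation counting. Single-concentration screen at 25 uM in duplicate, then concentration-response up to 50 uM.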
# [2] = tested on: guinea pig Muscarinic, Peripheral (Mperiperal) Receptor, Non-selective Binding, gene 100379235; test: NVS_GPCR_gMPeripheral_NonSelective: NovaScreen (NVS) G Protein-Coupled Receptor Assay for guinea pig Muscarinic, Peripheral (Mperiperal) Receptor, Non-selective Binding (AID 2283250)
# In short: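 Guinea pig bladder membranes, radioligand binding read 1 h after dosing by filter scintillation counting; loss of signal vs DMSO. Primary duplicate screen at 25 uM, then concentration-response up to 50 uM.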
# [3] = molecular target: human Serotonin, 5-Hydroxytryptamine Receptor 2A (5HT2A), HTR2A (gene 3356) (UniProt P28223); test: NVS_GPCR_h5HT2A: NovaScreen (NVS) G Protein-Coupled Receptor Assay for human Serotonin, 5-Hydroxytryptamine Receptor 2A (5HT2A) (AID 2283249)
# human Serotonin, 5-Hydroxytryptamine Receptor 2A (5HT2A), HTR2A (gene 3356), sequence (P28223 whole entry, looked up): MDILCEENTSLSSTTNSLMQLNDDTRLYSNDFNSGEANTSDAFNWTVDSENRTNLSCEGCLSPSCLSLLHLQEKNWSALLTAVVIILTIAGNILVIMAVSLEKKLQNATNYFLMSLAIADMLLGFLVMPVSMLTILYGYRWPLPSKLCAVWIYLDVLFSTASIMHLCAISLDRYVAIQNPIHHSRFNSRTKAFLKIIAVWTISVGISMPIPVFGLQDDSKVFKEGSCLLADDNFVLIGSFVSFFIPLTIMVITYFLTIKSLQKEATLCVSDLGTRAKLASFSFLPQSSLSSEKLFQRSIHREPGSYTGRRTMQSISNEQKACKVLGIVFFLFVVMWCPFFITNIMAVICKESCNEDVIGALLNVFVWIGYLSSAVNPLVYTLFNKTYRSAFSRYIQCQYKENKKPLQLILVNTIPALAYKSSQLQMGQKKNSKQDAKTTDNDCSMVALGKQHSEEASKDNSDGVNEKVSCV
# In short: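 Human cortex membranes, cell-free radioligand binding; filter-based scintillation read 1.5 h after dosing. Duplicate screen at 25 uM first; displacement of specific binding (loss of signal) versus DMSO.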
# [4] = molecular target: human Serotonin, 5-Hydroxytryptamine Receptor 6 (5HT6), HTR6 (gene 3362) (UniProt P50406); test: NVS_GPCR_h5HT6: NovaScreen (NVS) G Protein-Coupled Receptor Assay for human Serotonin, 5-Hydroxytryptamine Receptor 6 (5HT6) (AID 2283253)
# human Serotonin, 5-Hydroxytryptamine Receptor 6 (5HT6), HTR6 (gene 3362), sequence (P50406 whole entry, looked up): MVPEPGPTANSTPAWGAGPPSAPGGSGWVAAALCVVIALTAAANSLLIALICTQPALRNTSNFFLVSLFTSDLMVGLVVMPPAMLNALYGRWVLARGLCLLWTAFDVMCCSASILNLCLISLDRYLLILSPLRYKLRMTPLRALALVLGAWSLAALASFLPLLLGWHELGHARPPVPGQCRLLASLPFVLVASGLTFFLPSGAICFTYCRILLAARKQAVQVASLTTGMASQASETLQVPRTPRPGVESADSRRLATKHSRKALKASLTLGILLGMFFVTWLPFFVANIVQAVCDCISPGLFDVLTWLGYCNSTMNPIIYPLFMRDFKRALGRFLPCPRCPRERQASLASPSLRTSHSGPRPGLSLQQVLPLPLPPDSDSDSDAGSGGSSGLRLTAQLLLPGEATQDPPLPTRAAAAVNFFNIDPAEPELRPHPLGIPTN
# In short: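 Radioligand binding to 5HT6 in HEK293-derived membranes, cell-free, 1 h after dosing; bound ligand measured by filter-based scintillation counting. Primary screen in duplicate at 25 uM; actives retested in concentration series.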
# [5] = molecular target: Beta-2 adrenergic receptor (Homo sapiens) (UniProt P07550); test: NVS_GPCR_hAdrb2: NovaScreen (NVS) G Protein-Coupled Receptor Assay for human Adrenergic, Beta 2 Receptor (Adrb2) (AID 2283261)
# Beta-2 adrenergic receptor (Homo sapiens), sequence (P07550 whole entry, looked up): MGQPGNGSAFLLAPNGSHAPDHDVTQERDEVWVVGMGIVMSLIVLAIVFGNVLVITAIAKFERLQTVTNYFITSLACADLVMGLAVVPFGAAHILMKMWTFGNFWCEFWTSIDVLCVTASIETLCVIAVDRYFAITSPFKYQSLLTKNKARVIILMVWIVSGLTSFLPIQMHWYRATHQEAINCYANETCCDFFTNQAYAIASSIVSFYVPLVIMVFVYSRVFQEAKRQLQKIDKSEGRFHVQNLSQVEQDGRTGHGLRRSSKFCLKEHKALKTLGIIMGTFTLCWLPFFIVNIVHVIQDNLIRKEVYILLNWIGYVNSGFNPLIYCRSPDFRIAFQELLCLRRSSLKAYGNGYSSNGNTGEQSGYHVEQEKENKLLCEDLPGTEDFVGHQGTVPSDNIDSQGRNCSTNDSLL
# Method: NVS_GPCR_hAdrb2 is a biochemical, single-readout assay that uses extracted gene-proteins from CHO in a cell-free assay. Measurements were taken 1 hour after chemical dosing in a 96-well plate.NVS_GPCR_hAdrb2 is one of one assay component(s) measured or calculated from the NVS_GPCR_hAdrb2 assay. It is designed to make measurements of radioligand binding, a form of binding reporter, as detected with scintillation counting signals by Filter-based radiodetection technology.Data from the assay component NVS_GPCR_hAdrb2 was analyzed into 1 assay endpoint. This assay endpoint, NVS_GPCR_hAdrb2, was analyzed in the positive analysis fitting direction relative to DMSO as the negative control and baseline of activity. […] Furthermore, this assay endpoint can be referred to as a primary readout, because the performed assay has only produced 1 assay endpoint. […]
# Binding assays used specific radioligands (tritiated, iodinated) with non-radioactive competitive displacement ligands in agonist or antagonist protocols (as indicated) and various reference compounds and inhibitors to titrate specific binding to receptors and transporters. Most enzyme assays (CYPs, kinases, phosphatases, proteases, HDACs) used recombinant protein and specific substrates (fluorescence mostly, some colorimetric and radioactive) and inhibitors, followed by a biochemical separation of substrate and product. […]
# [6] = molecular target: human Adrenergic, Beta 3 Receptor (Adrb3), ADRB3 (gene 155) (UniProt P13945); test: NVS_GPCR_hAdrb3: NovaScreen (NVS) G Protein-Coupled Receptor Assay for human Adrenergic, Beta 3 Receptor (Adrb3) (AID 2283262)
# human Adrenergic, Beta 3 Receptor (Adrb3), ADRB3 (gene 155), sequence (P13945 whole entry, looked up): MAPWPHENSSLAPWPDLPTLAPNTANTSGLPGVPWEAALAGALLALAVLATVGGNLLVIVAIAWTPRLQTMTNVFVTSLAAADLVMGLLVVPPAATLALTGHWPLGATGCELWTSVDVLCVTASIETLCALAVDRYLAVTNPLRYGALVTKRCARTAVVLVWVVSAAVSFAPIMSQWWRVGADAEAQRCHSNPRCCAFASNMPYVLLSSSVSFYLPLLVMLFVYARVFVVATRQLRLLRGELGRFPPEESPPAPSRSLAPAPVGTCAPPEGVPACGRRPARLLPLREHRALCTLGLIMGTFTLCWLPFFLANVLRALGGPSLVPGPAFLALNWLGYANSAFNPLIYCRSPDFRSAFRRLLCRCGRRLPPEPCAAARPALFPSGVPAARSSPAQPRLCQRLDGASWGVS
# Method: NVS_GPCR_hAdrb3 is a biochemical, single-readout assay that uses extracted gene-proteins from SK-N-MC pretreated with isoproteronol and 8-bromo-cAMP in a cell-free assay. Measurements were taken 1 hour after chemical dosing in a 48-well plate.NVS_GPCR_hAdrb3 is one of one assay component(s) measured or calculated from the NVS_GPCR_hAdrb3 assay. It is designed to make measurements of radioligand binding, a form of binding reporter, as detected with scintillation counting signals by Filter-based radiodetection technology.Data from the assay component NVS_GPCR_hAdrb3 was analyzed into 1 assay endpoint. This assay endpoint, NVS_GPCR_hAdrb3, was analyzed in the positive analysis fitting direction relative to DMSO as the negative control and baseline of activity. Using a type of binding reporter, loss-of-signal activity can be used to understand changes in the binding as they relate to the gene ADRB3. Furthermore, this assay endpoint can be referred to as a primary readout, because the performed assay has only produced 1 assay endpoint. To generalize the intended target to other relatable targets, this assay endpoint is annotated to the gpcr intended target family, where the subfamily is rhodopsin-like receptor. […]
smiles,measurement,setting,value
CCCCNC(=O)OCC#CI,AC50,[1],4.96 µM (active)
same,outcome,[1],inactive
same,outcome,[2],inactive
Fc1ccc(Oc2ccnc3cc(Cl)cc(Cl)c23)cc1,outcome,[3],inactive
CCNc1nc(Cl)nc(NCC)n1,outcome,[3],inactive
CO/C=C(/C(=O)OC)c1ccccc1Oc1cc(Oc2ccccc2C#N)ncn1,outcome,[2],inactive
CN(C)C(=S)SSC(=S)N(C)C,AC50,[4],5.18 µM (active)
OC(c1ccc(Cl)cc1)(c1cncnc1)c1ccccc1Cl (stereo unspecified),AC50,[4],8.03 µM (active)
same,outcome,[5],inactive
COc1ccc(C(c2ccc(OC)cc2)C(Cl)(Cl)Cl)cc1,outcome,[5],inactive
O=C(Nc1ccccc1)Nc1ccnc(Cl)c1,outcome,[6],inactive
